From PubChem BioAssay (NCI)
Compounds without any hit were thinned out: in the full panel of roughly 83,000, 20% have a hit.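 Interpretation: 100, growth as untreated; towards 0, rising growth inhibition; 0, no net growth; 0 to -100, cell death. Compounds scoring below 10 were considered active.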 Calls of active or inactive are those of the source.

What was measured:
Assay in all cases: NCI-60 one-dose screen, 48 h (100 = growth as untreated, 0 = no growth, -100 = all killed)
Conditions in all cases: 10 µM unless noted
RPMI-8226 leukemia = test system: RPMI-8226 leukemia
OVCAR-8 ovarian = test system: OVCAR-8 ovarian
OVCAR-5 ovarian = test system: OVCAR-5 ovarian
OVCAR-4 ovarian = test system: OVCAR-4 ovarian
SK-OV-3 ovarian = test system: SK-OV-3 ovarian
IGROV1 ovarian = test system: IGROV1 ovarian
OVCAR-3 ovarian = test system: OVCAR-3 ovarian
HS 578T breast = test system: HS 578T breast
NCI/ADR-RES ovarian = test system: NCI/ADR-RES ovarian

Measured: growth

O=C(c1ccccc1)c1c(/C=C/c2ccc(Cl)cc2)nc2ccccc2c1/C=C/c1cccs1
inactive: RPMI-8226 leukemia 94.6% | OVCAR-8 ovarian 98% | OVCAR-5 ovarian 98.1% | OVCAR-4 ovarian 96.3% | SK-OV-3 ovarian 97.2% | IGROV1 ovarian 94.1% | OVCAR-3 ovarian 95.4% | HS 578T breast 106% | NCI/ADR-RES ovarian 99.8%

CN(C)CCC=C1c2ccccc2C(C)(C)c2ccccc21
active: RPMI-8226 leukemia 0.547%
inactive: OVCAR-8 ovarian 88.9% | OVCAR-5 ovarian 59.4% | OVCAR-4 ovarian 76.5% | SK-OV-3 ovarian 99.7% | IGROV1 ovarian 61.3% | OVCAR-3 ovarian 80.1% | HS 578T breast 50.8% | NCI/ADR-RES ovarian 77.6%

Cn1c(=O)c2c(nc(Cl)n2CCl)n(C)c1=O
inactive: RPMI-8226 leukemia 92.3% | OVCAR-8 ovarian 83% | OVCAR-5 ovarian 103% | OVCAR-4 ovarian 83.2% | SK-OV-3 ovarian 115% | IGROV1 ovarian 53.8% | OVCAR-3 ovarian 116% | HS 578T breast 83.8% | NCI/ADR-RES ovarian 101%

CCc1ccccc1NC(=O)/C(C#N)=C/c1ccc(OC)cc1
inactive: RPMI-8226 leukemia 91% | OVCAR-8 ovarian 89.5% | OVCAR-5 ovarian 100% | OVCAR-4 ovarian 94.3% | SK-OV-3 ovarian 105% | IGROV1 ovarian 115% | OVCAR-3 ovarian 92.6% | HS 578T breast 92.6% | NCI/ADR-RES ovarian 97.8%

COc1cc(/C=N/NC(=O)Cn2c(C(C)C)nc3ccccc32)ccc1O
inactive: RPMI-8226 leukemia 87% | OVCAR-8 ovarian 98.8% | OVCAR-5 ovarian 94.6% | OVCAR-4 ovarian 108% | SK-OV-3 ovarian 100% | IGROV1 ovarian 91.1% | OVCAR-3 ovarian 108% | HS 578T breast 98.2% | NCI/ADR-RES ovarian 99.3%

COc1ccc(/C=C/c2c(C(=O)/C=C/c3ccc(F)cc3)c(C)nc3ccccc23)cc1
inactive: OVCAR-8 ovarian 41.3% | OVCAR-5 ovarian 50.9% | OVCAR-4 ovarian 56% | SK-OV-3 ovarian 75.9% | IGROV1 ovarian 38.8% | OVCAR-3 ovarian 37.5% | HS 578T breast 70.5% | NCI/ADR-RES ovarian 33.1%
active: RPMI-8226 leukemia -8.58%

Cc1cc(O)c(C2=NN(c3ccc(S(N)(=O)=O)cc3)C(c3ccccc3Cl)C2)cc1Cl (stereo unspecified)
active: OVCAR-8 ovarian -14.5% | OVCAR-3 ovarian -13.1% | HS 578T breast -4.47% | NCI/ADR-RES ovarian -11%
inactive: RPMI-8226 leukemia 11% | OVCAR-5 ovarian 18.1% | OVCAR-4 ovarian 34.3% | SK-OV-3 ovarian 44.5% | IGROV1 ovarian 12.2%

CNc1ccc(NC)c2c1C(=O)c1ccccc1C2=O
inactive: RPMI-8226 leukemia 90.2% | OVCAR-8 ovarian 71.5% | OVCAR-5 ovarian 101% | OVCAR-4 ovarian 68.4% | SK-OV-3 ovarian 67.4% | IGROV1 ovarian 69% | OVCAR-3 ovarian 95.4% | HS 578T breast 98.5% | NCI/ADR-RES ovarian 88%

COC(=O)/C=C1\S/C(=N\NS(=O)(=O)c2ccc(C)cc2)N(c2ccccc2)C1=O
inactive: RPMI-8226 leukemia 106% | OVCAR-8 ovarian 99.8% | OVCAR-5 ovarian 109% | OVCAR-4 ovarian 91% | SK-OV-3 ovarian 111% | IGROV1 ovarian 103% | OVCAR-3 ovarian 105% | HS 578T breast 98.9% | NCI/ADR-RES ovarian 108%

O=C(CSc1nccc(Nc2ccc(S(=O)(=O)Nc3nccs3)cc2)n1)c1ccc(F)cc1
inactive: RPMI-8226 leukemia 108% | OVCAR-8 ovarian 98.1% | OVCAR-5 ovarian 106% | OVCAR-4 ovarian 99.2% | SK-OV-3 ovarian 97.6% | IGROV1 ovarian 106% | OVCAR-3 ovarian 111% | HS 578T breast 97.9% | NCI/ADR-RES ovarian 101%

Cc1cc(=O)[nH]c(N=Nc2c(O)[nH]c3ccccc23)n1
inactive: RPMI-8226 leukemia 105% | OVCAR-8 ovarian 104% | OVCAR-5 ovarian 105% | OVCAR-4 ovarian 118% | SK-OV-3 ovarian 112% | IGROV1 ovarian 92.8% | OVCAR-3 ovarian 112% | HS 578T breast 122% | NCI/ADR-RES ovarian 108%

O=c1ccn2nc3ccccc3c2[nH]1
inactive: RPMI-8226 leukemia 101% | OVCAR-8 ovarian 114% | OVCAR-5 ovarian 79.2% | OVCAR-4 ovarian 111% | SK-OV-3 ovarian 99.4% | IGROV1 ovarian 110% | OVCAR-3 ovarian 117% | HS 578T breast 134% | NCI/ADR-RES ovarian 60.1%

CN(C)CCCn1c(=O)c2ccccc2c2ccccc21
inactive: RPMI-8226 leukemia 59.9% | OVCAR-8 ovarian 49.8% | OVCAR-5 ovarian 73.3% | OVCAR-4 ovarian 86.3% | SK-OV-3 ovarian 92.3% | IGROV1 ovarian 56.2% | OVCAR-3 ovarian 96.5% | HS 578T breast 79.3% | NCI/ADR-RES ovarian 78.3%

O=S(=O)(NCCCNc1cc(-c2c(-c3cccc(O)c3)nc3sccn23)ccn1)c1cccc(Cl)c1
inactive: OVCAR-8 ovarian 17.1% | OVCAR-5 ovarian 107% | OVCAR-4 ovarian 35.2% | SK-OV-3 ovarian 49.1% | IGROV1 ovarian 40.5% | OVCAR-3 ovarian 32.7% | HS 578T breast 32.5% | NCI/ADR-RES ovarian 76.7%
active: RPMI-8226 leukemia 5.17%

COc1ccc(/C=N/C2=C(C#N)C(c3ccc(OC)cc3)c3ccc4ccccc4c3O2)cc1 (stereo unspecified)
inactive: RPMI-8226 leukemia 81.7% | OVCAR-8 ovarian 84.7% | OVCAR-5 ovarian 104% | OVCAR-4 ovarian 85.4% | SK-OV-3 ovarian 77.6% | IGROV1 ovarian 56.2% | OVCAR-3 ovarian 78.9% | HS 578T breast 84.2% | NCI/ADR-RES ovarian 45%

O=C(NCCc1ccc(O)c(O)c1)C12CC3CC(CC(C3)C1)C2
inactive: RPMI-8226 leukemia 22.5% | OVCAR-8 ovarian 95.6% | OVCAR-5 ovarian 66.3% | OVCAR-4 ovarian 87.3% | SK-OV-3 ovarian 86.7% | IGROV1 ovarian 56.1% | OVCAR-3 ovarian 86% | HS 578T breast 83.3% | NCI/ADR-RES ovarian 61.1%

CC1=NOC(=O)/C1=C\c1ccc(O)cc1
inactive: RPMI-8226 leukemia 109% | OVCAR-8 ovarian 98.3% | OVCAR-5 ovarian 99.8% | OVCAR-4 ovarian 106% | SK-OV-3 ovarian 103% | IGROV1 ovarian 104% | OVCAR-3 ovarian 103% | HS 578T breast 98.3% | NCI/ADR-RES ovarian 106%

CSc1n(Cc2ccc3ccccc3c2)c(C)c[n+]1Cc1ccc2ccccc2c1
active: RPMI-8226 leukemia -38.3% | OVCAR-8 ovarian -3.48% | OVCAR-5 ovarian 6.94% | OVCAR-4 ovarian -7.94% | SK-OV-3 ovarian 5.34% | IGROV1 ovarian -55.6% | OVCAR-3 ovarian -41.9% | HS 578T breast -23.3%
inactive: NCI/ADR-RES ovarian 78.4%

O=C(Cc1ccc(F)c(F)c1)Nc1cc(C2(C(F)(F)F)CC2)nn1Cc1ccccc1
inactive: OVCAR-4 ovarian 10.2% | IGROV1 ovarian 30.3%
active: RPMI-8226 leukemia 3.57% | OVCAR-8 ovarian 6.55% | OVCAR-5 ovarian 2.55% | SK-OV-3 ovarian -24.7% | OVCAR-3 ovarian 7.3% | HS 578T breast -2.64% | NCI/ADR-RES ovarian 4.36%

COc1ccc(-c2nc3ccc4[nH]ncc4c3c3c2CCCC3)cc1B(O)O
inactive: RPMI-8226 leukemia 47.6% | OVCAR-8 ovarian 56.4% | OVCAR-5 ovarian 90.5% | OVCAR-4 ovarian 74.8% | SK-OV-3 ovarian 14.4% | IGROV1 ovarian 35.6% | OVCAR-3 ovarian 94.8% | NCI/ADR-RES ovarian 71.2%
active: HS 578T breast 0.224%

Cc1ccc(S(=O)(=O)n2cc(CNc3ccc(N4CCOCC4=O)cc3)c3ccccc32)cc1
inactive: RPMI-8226 leukemia 67.9% | OVCAR-8 ovarian 81.7% | OVCAR-5 ovarian 30.1% | OVCAR-4 ovarian 62.3% | SK-OV-3 ovarian 87.4% | IGROV1 ovarian 67.5% | OVCAR-3 ovarian 86.8% | HS 578T breast 89.6% | NCI/ADR-RES ovarian 78%

COc1cc(C2CC(c3ccc(Nc4ccnc5cc(Cl)ccc45)cc3)=NN2C=O)cc(OC)c1OC (stereo unspecified)
active: OVCAR-3 ovarian 2.55%
inactive: RPMI-8226 leukemia 21.3% | OVCAR-8 ovarian 74% | OVCAR-5 ovarian 109% | OVCAR-4 ovarian 86.3% | SK-OV-3 ovarian 86.8% | IGROV1 ovarian 106% | HS 578T breast 26.2% | NCI/ADR-RES ovarian 73.4%

O=S(=O)(Nc1cccc(Cl)c1)c1ccc(-c2cnc(C3CC3)o2)cc1
active: OVCAR-3 ovarian -9.95% | HS 578T breast 1.3%
inactive: RPMI-8226 leukemia 17.8% | OVCAR-8 ovarian 33.5% | OVCAR-5 ovarian 37.2% | OVCAR-4 ovarian 41.7% | SK-OV-3 ovarian 34.3% | IGROV1 ovarian 26.4% | NCI/ADR-RES ovarian 18.9%

O=c1oc2ccccc2c(Cl)c1Cl
inactive: RPMI-8226 leukemia 40.6% | OVCAR-8 ovarian 61% | OVCAR-5 ovarian 88.1% | OVCAR-4 ovarian 91.7% | SK-OV-3 ovarian 94.7% | IGROV1 ovarian 47.5% | OVCAR-3 ovarian 103% | HS 578T breast 85% | NCI/ADR-RES ovarian 86.4%

N#C/C(=C\c1ccc(-c2ccccc2F)o1)c1nc(-c2ccco2)cs1
inactive: RPMI-8226 leukemia 80.3% | OVCAR-8 ovarian 94.2% | OVCAR-5 ovarian 78.2% | OVCAR-4 ovarian 19.6% | SK-OV-3 ovarian 92.6% | IGROV1 ovarian 59.9% | OVCAR-3 ovarian 89.6% | HS 578T breast 98.5% | NCI/ADR-RES ovarian 106%

Cc1ccc(C2SCC(=O)N2Cc2ccccc2)cc1 (stereo unspecified)
inactive: RPMI-8226 leukemia 96.7% | OVCAR-8 ovarian 98.8% | OVCAR-5 ovarian 101% | OVCAR-4 ovarian 98.9% | SK-OV-3 ovarian 103% | IGROV1 ovarian 102% | OVCAR-3 ovarian 116% | HS 578T breast 103% | NCI/ADR-RES ovarian 103%

CCCCCCN(CCCCCC)c1ccc(/C=C2/SC(=O)N(c3nc(N4CCCC4)nc(N4CCCC4)n3)C2=O)c(C)c1
inactive: RPMI-8226 leukemia 42% | OVCAR-8 ovarian 66.1% | OVCAR-5 ovarian 104% | OVCAR-4 ovarian 51.9% | SK-OV-3 ovarian 91.3% | IGROV1 ovarian 77.3% | OVCAR-3 ovarian 63.2% | HS 578T breast 78.4% | NCI/ADR-RES ovarian 71.3%

Cc1cc(/C=C\c2ccc3ccccc3[n+]2C)c(O)c2ncccc12
inactive: RPMI-8226 leukemia 14% | OVCAR-5 ovarian 23.9% | SK-OV-3 ovarian 20.9% | OVCAR-3 ovarian 25.8% | HS 578T breast 32.9% | NCI/ADR-RES ovarian 32.4%
active: OVCAR-8 ovarian 6.2% | OVCAR-4 ovarian 7.86% | IGROV1 ovarian -1.34%

O=C1NC(=Nc2ccc(Cl)cc2)S/C1=C\c1cn(-c2ccccc2)nc1-c1ccccc1
active: OVCAR-4 ovarian 0.154%
inactive: RPMI-8226 leukemia 83.3% | OVCAR-8 ovarian 75.1% | OVCAR-5 ovarian 98.6% | SK-OV-3 ovarian 104% | IGROV1 ovarian 79.7% | OVCAR-3 ovarian 89.2% | HS 578T breast 71% | NCI/ADR-RES ovarian 91.6%
